{"source": "PubChem BioAssay (NCATS)", "note": "Results filed as inconclusive are left out. Values without a mark were called inactive. Calls follow the shape of the dose curve; as a rule, active = well fitted activation curve with a large enough effect; inconclusive = small, poorly fitted or top-dose-only effect, or effect the other way; inactive = flat fitted curve, though single readings scatter.", "data": [{"experiment": "Cellular Toxicity (caspase-3) NIH 3T3 (AID 666);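 also: caspase signal read after 16 h compound exposure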", "conditions": "NIH 3T3 caspase-3 activation, apoptosis/toxicity, 0% DMSO, 100% is 100 µM tamoxifen; series mostly up to 92.2 µM; caspase-3 activation: at the top concentration", "from_the_text": "NIH Chemical Genomics Center [NCGC]\nNIH Molecular Libraries Screening Centers Network [MLSCN]\nNational Institutes of Environmental Health Sciences [NIEHS]\nNational Toxicology Program [NTP]\nWe have developed a 1536-well cell-based assay for quantitative high throughput screening (qHTS) against a number of cell lines to determine in vitro caspase 3/7 of small molecules. This particular assay uses the NIH 3T3 cell line which is derived from mouse fibroblasts.\nNCGC Assay Protocol Summary:\nThe Caspase-Glo 3/7 assay (Promega) is a homogeneous method to measure caspase-3 and caspase-7 activities in cultured cells. The quantitation of caspase 3/7 activity is based on the cleavage of a peptide-aminoluciferin substrate. After caspase cleaves the substrate the free aminoluciferin is liberated and serves as the substrate of luciferase, which generates the light. The luminescent signal is proportional to amount of caspase 3/7 activity present.\nUsing the Caspase-Glo 3/7 assay, the amount of caspase 3/7 activity was measured in the NIH 3T3 cell line with complete culture medium following compound treatment for 16 hours. The assay was performed in opaque white 1536-well plates. In the screen, tamoxifen and doxorubicin were used as positive controls. Library compounds were measured for their ability to cause the activation of caspase 3/7 in the cell line, as reflected by an increase in luminescence signal, in a concentration-dependent manner. Data were normalized to the controls for basal activity (DMSO only) and 100% stimulation (100 uM tamoxifen). AC50 values were determined from concentration-response data modeled with the standard Hill equation.\nqHTS protocol for caspase 3/7 assay in NIH 3T3 cells\n[Step] [Parameter] [Value] [Description]\n1. Reagent; 5 uL; 1000 NIH 3T3 cells/well\n2. Time; 5 hr; 37 °C incubation\n4. Controls; 23 nL; Tamoxifen 0.23 uM to 100 uM & Doxorubicin 7.0 pM to 100 uM\n5. Time; 16 hr; 37 °C incubation\n6. Reagent; 5 uL; Caspase-Glo 3/7 reagent\n7. Time; 20 min; Room Temperature\n8. Detection; Luminescence; Viewlux plate reader\nKeywords: caspase 3/7, apoptosis, NIH 3T3 cell line, luminescence, NTPHTS, NTPHTS_NCGC, NIEHS, EPA, DSSTox, MLSMR, MLSCN, NIH Roadmap, qHTS, NCGC", "units": {"caspase-3 activation": "%"}, "values": [{"smiles": "Oc1ccc2c(c1)OCO2", "caspase-3 activation": 1.47}, {"smiles": "Cc1c(C(=O)O)c(O)cc2c1C(=O)c1c(O)c([C@H]3O[C@H](CO)[C@@H](O)[C@H](O)[C@H]3O)c(O)c(O)c1C2=O", "caspase-3 activation": -16.3}, {"smiles": "CC(=O)OC(C(=O)c1ccccc1)c1ccccc1", "note": "(stereo not given)", "caspase-3 activation": -8.25}, {"smiles": "O=C(OCC1CO1)C1CCCCC1C(=O)OCC1CO1", "note": "(stereo not given)", "caspase-3 activation": 1.05}, {"smiles": "COc1cc(-c2ccc(N=C=O)c(OC)c2)ccc1N=C=O", "caspase-3 activation": -3.85}, {"smiles": "Oc1cc(Cl)cc(Cl)c1Cl", "caspase-3 activation": 0.697}, {"smiles": "c1cc2c3c(c1)ccc1cccc(c13)C2", "caspase-3 activation": -4.04}, {"smiles": "CC(=O)Nc1cccc(C)c1", "caspase-3 activation": -5.35}, {"smiles": "O=c1[nH]ncc2ccccc12", "caspase-3 activation": -7.1}, {"smiles": "Clc1nc2ccccc2nc1Cl", "caspase-3 activation": 0.113}, {"smiles": "O=Nc1ccc(Nc2ccccc2)cc1", "caspase-3 activation": -22}, {"smiles": "c1ccc2c(c1)ccc1ccccc12", "caspase-3 activation": -0.81}, {"smiles": "CC(=O)OC1CC(C)OC(C)O1", "note": "(stereo not given)", "caspase-3 activation": -1.82}, {"smiles": "CCCCC(CC)COP(=O)(OCC(CC)CCCC)OCC(CC)CCCC", "note": "(stereo not given)", "caspase-3 activation": -4.27}, {"smiles": "CCOc1ccc2nc(N)sc2c1", "caspase-3 activation": -14.2}, {"smiles": "O=C=Nc1ccc(Cl)c(Cl)c1", "caspase-3 activation": -5.24}, {"smiles": "CCNC(=S)NCC", "caspase-3 activation": 1.81}, {"smiles": "O=[N+]([O-])c1ccccc1Nc1ccccc1", "caspase-3 activation": -4.26}, {"smiles": "CCCCC(CC)COC(=O)COc1ccc(Cl)cc1Cl", "note": "(stereo not given)", "caspase-3 activation": 0.812}, {"smiles": "COc1ccc([N+](=O)[O-])cc1N", "caspase-3 activation": 0.0651}, {"smiles": "CCCCCCN", "caspase-3 activation": -0.443}, {"smiles": "Cc1ccc(O)c(N)c1", "caspase-3 activation": -12.6}, {"smiles": "O=C(Cl)c1ccc([N+](=O)[O-])cc1", "caspase-3 activation": -2.12}, {"smiles": "O=C1OC(=O)c2ccccc21", "caspase-3 activation": 6.24}, {"smiles": "CCCCC(CC)COCCCN", "note": "(stereo not given)", "caspase-3 activation": -1.45}, {"smiles": "CCCCNCC", "caspase-3 activation": 5.13}, {"smiles": "Cc1ccc2ccc3cccc4ccc1c2c34", "caspase-3 activation": 3.26}, {"smiles": "O=[N+]([O-])c1cc(N(CCO)CCO)ccc1NCCO", "caspase-3 activation": -12.2}, {"smiles": "c1ccc2ncccc2c1", "caspase-3 activation": 6.38}, {"smiles": "CCN(CC)c1ccc2c(C)cc(=O)oc2c1", "caspase-3 activation": -1.34}, {"smiles": "Nc1cnn([C@@H]2O[C@H](CO)[C@@H](O)[C@H]2O)c(=O)n1", "caspase-3 activation": 0.0568}, {"smiles": "C=C(C#N)C(=O)OCC", "caspase-3 activation": -0.464}, {"smiles": "C=C1CC[C@H](O)C/C1=C/C=C1\\CCC[C@]2(C)[C@@H]([C@H](C)CCCC(C)C)CC[C@@H]12", "caspase-3 activation": 10.2}, {"smiles": "C1CCCNCC1", "caspase-3 activation": -4.52}, {"smiles": "CN(C)c1ccc(C(=N)c2ccc(N(C)C)cc2)cc1", "caspase-3 activation": 12.6}, {"smiles": "NC(=O)Nc1nc2ccccc2[nH]1", "caspase-3 activation": -8.08}, {"smiles": "CN(C)c1ccc(Cc2ccc(N(C)C)cc2)cc1", "caspase-3 activation": -3.13}, {"smiles": "CCc1ccc(C(c2ccc(CC)cc2)C(Cl)Cl)cc1", "caspase-3 activation": 2.94}, {"smiles": "Cc1ccc(C(=O)O)cc1[N+](=O)[O-]", "caspase-3 activation": -2.59}, {"smiles": "COc1ccc(C(=O)Nc2ccccc2)cc1[N+](=O)[O-]", "caspase-3 activation": -18.3}]}]}
